The list is not random: actives were taken first. Their share in the collection is about 2.5%.
Lassa entry inh: Lassa virus entry inhibition. Lassa virus pseudotype entry inhibition, cell reporter. Potency, µM (doses to about 37.9 µM), for the others: at the top dose activity change, negative = inhibition, usual class: inhibitors. 300,000 compounds, 1.2% hits. AID 540256; calls by dose curve; tested in HEK293 cells; note: nearly all actives have a fitted effect of over 50% in size
Vaccinia mCherry: inhibitors of vaccinia virus infection (mCherry reporter signal). Potency, µM (top dose mostly 36.5 µM), for inactives: at the highest dose activity change, negative = inhibition, actives largely listed as inhibitors. Vaccinia virus mCherry reporter infection, fluorescence. 310,000 compounds, 0.63% hits; calls by dose curve; tested in A549 cells; note: nearly all actives have a fitted effect of over 35% in size
VACV Venus inh: vaccinia inhibition (Venus reporter). 330,000 compounds, 0.46% hits. Vaccinia virus Venus reporter expression, fluorescence. Potency, µM (titrated, usually from 36.5 µM), for the others: top-dose activity change, negative = inhibition, actives largely listed as inhibitors; calls by dose curve; tested in A549 cells; note: nearly all actives have a fitted effect of over 30% in size
MARV entry inh: inhibitors of Marburg virus binding or cell entry. Marburg virus pseudotyped entry inhibition, cell reporter. Potency, µM (titrated, usually from 37.8 µM), for the others: top-dose activity change, negative = inhibition, hits mostly inhibitors. 300,000 compounds, 1.8% hits; calls by dose curve; tested in HEK293 cells
The depositor's hits bear a star; ! = not active in a repeat; [ ] = remark or other dose. % is set by controls: 0 for no effect and ±100 for the full control effect; potency is the fitted concentration of half-maximal effect.

O=c1[nH]cnc2c1ncn2[C@H]1C[C@H](O)[C@@H](CO)O1 was read as Vaccinia mCherry 27.6% and VACV Venus inh 19.5%.
O=c1c2c3nc4ccccc4nc3n(/N=C/c3ccccn3)c2ncn1-c1ccccc1 was read as Lassa entry inh inconclusive, Vaccinia mCherry -31.3%, VACV Venus inh -22.7% and MARV entry inh 5.62µM*.
Cc1cc(C)nc(N/N=C/c2cccc3ccccc23)n1 was read as Lassa entry inh 6.7%, Vaccinia mCherry inactive, VACV Venus inh -11.9% and MARV entry inh 3.9%.
Cc1c(C(=O)c2cccc3ccccc23)c2cccc3c2n1[C@H](CN1CCOCC1)CO3 was read as Lassa entry inh 20.6µM*, Vaccinia mCherry -25.4%, VACV Venus inh inconclusive and MARV entry inh 8.91µM*.
`COc1ccc(NS(=O)(=O)c2cccc(C(=O)O)c2)cc1` gave Lassa entry inh -1.0%, Vaccinia mCherry -17.1%, VACV Venus inh 2.6% and MARV entry inh 10.4%.
`CCOc1ccc2c(c1)NC(c1cccs1)=NC(c1ccc(F)cc1)=N2` gave Lassa entry inh 0.5%[46.1 µM], Vaccinia mCherry -8.5%, VACV Venus inh -10.7% and MARV entry inh 1.3%[46.1 µM].
For COc1cccc(CN2C(=O)C(C)N(C(=O)c3ccccc3)c3ccccc32)c1 (stereo not given) the results were Lassa entry inh inconclusive, Vaccinia mCherry -24.3%, VACV Venus inh -25.5% and MARV entry inh 10µM*.
`CC[C@@]1(C)Cc2c(sc3c2c(=O)n(C)c2nnc(SCc4ccc5c(c4)OCO5)n32)CO1` gave MARV entry inh -16.7%.
CCN(CC)C(=O)N1CCC2CCCCC2C1CN1C(=O)C2=C(CCCC2)C1=O (stereo not given) was read as MARV entry inh -13.7%.
Cc1cc(C)n(-c2cccc(C(=O)NCC3Cc4cccc(-c5cccnc5)c4O3)c2)n1 (stereo not given) was read as Vaccinia mCherry inactive and VACV Venus inh -24.1%.
CCCC(c1nnnn1CS(=O)(=O)c1ccc(C)cc1)N1CCN(c2ccccc2)CC1 (stereo not given) was read as Lassa entry inh 11.2µM*, Vaccinia mCherry -5.5%, VACV Venus inh -23.3% and MARV entry inh inconclusive.
Screening COc1ccc(-c2nc3c(C(=O)NCCN(C)C)cccc3c3ccccc23)cc1 returned Lassa entry inh inconclusive, Vaccinia mCherry -13.6%, VACV Venus inh inconclusive and MARV entry inh inconclusive.
For O=C(Nc1ccc2ccccc2c1)c1onc2c1CCCC2 the results were Lassa entry inh 5.62µM*, Vaccinia mCherry -18.5%, VACV Venus inh inconclusive and MARV entry inh -25.1%.
Screening CCCc1nc2c(C)cc(C)cc2c(N)c1CC returned Lassa entry inh -1.4% and MARV entry inh 23.1µM*.
C[C@@H](c1ccccc1)N1C(=O)[C@@H]2[C@H]3[C@H](O)[C@H](O)CC(=NOC[C@@H](O)COCc4ccco4)[C@H]3CC[C@H]2C1=O was read as MARV entry inh 1.0%[14.2 µM].
`O=C(NN=Cc1ccc(N(CCCl)CCCl)cc1Cl)c1cccnc1` gave Lassa entry inh inconclusive, Vaccinia mCherry inconclusive, VACV Venus inh inconclusive and MARV entry inh 1.58µM*.
Screening O=C(c1ccc(S(=O)(=O)c2cccc(Cl)c2)c([N+](=O)[O-])c1)N1CCN(c2ccccn2)CC1 returned Lassa entry inh inconclusive, Vaccinia mCherry -16.8%, VACV Venus inh -7.8% and MARV entry inh 7.08µM*.
CNCCCN1c2ccccc2CCc2ccccc21 was read as Lassa entry inh -11.6%, Vaccinia mCherry -10.4%, VACV Venus inh -22.6% and MARV entry inh 1.26µM*.
For COc1ccccc1-n1c(-c2ccccc2)c[n+]2c1CCc1ccccc1-2 the results were Lassa entry inh 2.82µM*, Vaccinia mCherry -16.9%, VACV Venus inh inconclusive and MARV entry inh inconclusive.
Screening COc1ccc(C(=O)NC(=S)Nc2cccc(S(=O)(=O)N3CCOCC3)c2)cc1 returned Lassa entry inh inconclusive, Vaccinia mCherry -29.5%, VACV Venus inh inconclusive and MARV entry inh -19.3%[46.1 µM].
`COc1ccc(OC)c(NC(=O)CNC(=O)Cn2cnc3ccccc3c2=O)c1` gave Lassa entry inh -4.4%, VACV Venus inh 7.0% and MARV entry inh 0.708µM*.
CSc1ccc(/C=N/Nc2cccc(C(=O)O)c2)cc1 was read as Lassa entry inh 0.891µM*, Vaccinia mCherry -7.8%, VACV Venus inh -13.3% and MARV entry inh inconclusive.
Screening Cc1nc([N+](=O)[O-])c(Br)n1CC(=O)c1ccc2ccccc2c1 returned Lassa entry inh inconclusive, Vaccinia mCherry 1.12µM*, VACV Venus inh 1.58µM* and MARV entry inh 17.8µM*.
CCOc1ccc(NS(=O)(=O)c2cccc(C(=O)NCC3(N(C)C)CCCCC3)c2)cc1 was read as Lassa entry inh inconclusive, Vaccinia mCherry inactive, VACV Venus inh -20.6% and MARV entry inh 11.2µM*.
C=C[C@H](O)Cc1c(C)n[nH]c1C was read as MARV entry inh 0.7%.
For O=C(COc1ccccc1)Nc1nc2c(s1)CCCC2 the results were Lassa entry inh inconclusive, Vaccinia mCherry inactive, VACV Venus inh 0.0% and MARV entry inh 6.31µM*.
For COc1ccc(NC(=O)/C(Cl)=C(/Cl)S(=O)Cc2ccccc2)cn1 (stereo not given) the results were Lassa entry inh 1.58µM*, Vaccinia mCherry 7.08µM*, VACV Venus inh 8.91µM* and MARV entry inh inconclusive.
Screening COC(=O)c1ccc(CN2C(=O)[C@]3(OCCC=C[C@@H]3C)c3c(Br)cccc32)cc1 returned MARV entry inh -6.9%[14.2 µM].
Cc1nn(-c2ccccc2)c(C)c1/C=N/NC(=O)c1cc(-c2ccc(Br)s2)[nH]n1 was read as Lassa entry inh 6.51µM* and MARV entry inh 7.3µM*.
`CNc1nc(N/N=C/c2cc3c(cc2[N+](=O)[O-])OCO3)nc(Nc2ccccc2)n1` gave Lassa entry inh inconclusive and MARV entry inh 16.4µM*.
COC(=O)[C@@H]1CCCN1Cc1ccc2c(c1)CN(Cc1coc3ccc(C)cc3c1=O)CCO2 was read as Vaccinia mCherry -14.9% and VACV Venus inh -10.3%.
For CC(=O)Nc1ccc(/C=C/C(=O)c2ccc3c(c2)OCCO3)cc1 the results were Lassa entry inh -24.9%, Vaccinia mCherry inconclusive, VACV Venus inh -20.4% and MARV entry inh 1.4%[46.1 µM].
Screening COc1ccc2c(c1)C(C)=CC(C)(C)N2S(=O)(=O)c1ccc(C)cc1 returned Lassa entry inh inconclusive, Vaccinia mCherry inconclusive, VACV Venus inh -22.9% and MARV entry inh inconclusive.
Screening COc1ccc(-n2c(Cc3cccn3C)nnc2SCC(=O)N2CCCc3ccccc32)cc1 returned Lassa entry inh 21.6%[14.3 µM], Vaccinia mCherry -29.0%, VACV Venus inh -19.8% and MARV entry inh -4.0%.
Screening CCCOc1ccc(C(=O)NNC(=S)NC(=O)c2cccs2)cc1 returned Lassa entry inh inconclusive, Vaccinia mCherry 10µM*, VACV Venus inh inconclusive and MARV entry inh 11.2µM*.
`COc1cc2c(cc1OC)[C@H]1C(=O)c3ccc4c(c3O[C@H]1CO2)C[C@@H](C(C)(C)O)O4` gave Vaccinia mCherry inconclusive and VACV Venus inh -20.2%.
`COc1ccc(C)cc1N(C(=O)c1snc(C(N)=O)c1N)C(C(=O)NC1CCCCC1)c1ccc(C)o1` (stereo not given) gave Lassa entry inh inconclusive, Vaccinia mCherry -21.7%, VACV Venus inh -23.9% and MARV entry inh 11.2µM*.
For CCN(CC)S(=O)(=O)c1cccc(-c2nnc(SCCCC(=O)c3ccc(F)cc3)o2)c1 the results were Lassa entry inh inconclusive and MARV entry inh 20.6µM*!.
